Sampled rows, rich in hits. Any-hit rate of the full collection: about 10%.
NPR1 antag: Natriuretic polypeptide receptor (hNpr1) antagonism - Primary qHTS; 76,000 tested, 1.6% active; HEK293 hNpr1 GloSensor cGMP, ANP-stimulated luminescence; Potency, µM (highest dose often 46.3 µM), inactives show at the top dose activity change, negative = inhibition, hits mostly inhibitors; AID 1347048, 2019; calls by dose curve; note: nearly all actives have a fitted effect of over 60% in size
Target sequence (P16066 whole entry, looked up): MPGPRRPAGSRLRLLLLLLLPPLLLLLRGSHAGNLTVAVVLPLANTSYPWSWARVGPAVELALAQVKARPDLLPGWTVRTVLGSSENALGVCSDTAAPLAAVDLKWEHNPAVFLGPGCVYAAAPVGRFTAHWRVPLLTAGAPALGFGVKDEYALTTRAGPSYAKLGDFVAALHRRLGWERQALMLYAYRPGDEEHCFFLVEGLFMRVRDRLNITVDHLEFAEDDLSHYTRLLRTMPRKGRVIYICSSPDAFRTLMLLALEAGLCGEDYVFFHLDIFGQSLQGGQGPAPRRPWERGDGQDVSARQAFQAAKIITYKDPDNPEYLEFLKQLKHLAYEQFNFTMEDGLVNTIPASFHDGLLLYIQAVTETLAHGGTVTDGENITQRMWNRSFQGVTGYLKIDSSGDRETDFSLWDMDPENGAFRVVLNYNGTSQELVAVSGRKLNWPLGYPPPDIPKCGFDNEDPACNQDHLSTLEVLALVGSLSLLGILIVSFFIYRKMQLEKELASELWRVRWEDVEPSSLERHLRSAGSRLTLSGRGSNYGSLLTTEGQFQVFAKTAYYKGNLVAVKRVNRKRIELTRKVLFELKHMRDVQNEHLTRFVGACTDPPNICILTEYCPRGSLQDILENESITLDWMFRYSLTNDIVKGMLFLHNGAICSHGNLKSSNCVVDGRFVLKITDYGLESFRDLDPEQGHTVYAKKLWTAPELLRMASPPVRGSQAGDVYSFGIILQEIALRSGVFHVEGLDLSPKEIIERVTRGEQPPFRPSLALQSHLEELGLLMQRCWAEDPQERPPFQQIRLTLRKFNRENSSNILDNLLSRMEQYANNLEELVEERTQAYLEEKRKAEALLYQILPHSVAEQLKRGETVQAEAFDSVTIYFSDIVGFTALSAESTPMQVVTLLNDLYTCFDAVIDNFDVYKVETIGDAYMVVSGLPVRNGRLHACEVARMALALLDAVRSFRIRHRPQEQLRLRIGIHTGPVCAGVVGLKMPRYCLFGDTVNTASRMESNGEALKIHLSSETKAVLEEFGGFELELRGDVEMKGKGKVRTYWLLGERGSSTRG
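Compound pre-incubated 30 min at room temperature on GloSensor-loaded HEK293 cells stably carrying hNpr1 and the pGS-40F cGMP biosensor. Stimulation uses hNppA at 0.1 nM final; luminescence is taken at baseline and 20 min post-agonist.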
HEK cytotox: Cytotoxic Profiling in HEK 293 Cell Line of Diverse Libraries Using Quantitative High-Throughput Screening. HEK 293 viability, ATP luminescence (CellTiter-Glo), 48-72 h. 94,000 tested, 6.6% active. Potency, µM (doses to about 115 µM), inactives show at the top dose activity change, negative = cytotoxicity, usual class: inhibitors; note: nearly all actives have a fitted effect of over 60% in size
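Read-out: CellTiter-Glo ATP luminescence. Cells: HEK 293, 250 cells/well. Exposure: 48 or 72 hr, 37 degree Celsius.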
3T3 cytotox: Cytotoxic Profiling in NIH 3T3 Cell Line of Diverse Libraries Using Quantitative High-Throughput Screening; 94,000 tested, 4.3% active; AID 1345082, 2018; NIH 3T3 viability, CellTiter-Glo ATP luminescence, 48-72 h; Potency, µM (top dose mostly 96.7 µM), without a hit: top-dose activity change, negative = cytotoxicity, actives largely listed as inhibitors; note: nearly all actives have a fitted effect of over 55% in size
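Cells were seeded at 400 per well, treated with pin-transferred compound, and kept 48 or 72 hr at 37 °C before CellTiter-Glo addition and luminescence imaging of cellular ATP.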
Luciferase inh: Firefly luciferase inhibition profiling of diverse chemical library using quantitative high-throughput screening; Luciferin 4-monooxygenase (Photinus pyralis), P08659; purified P. pyralis luciferase, luminescence, biochemical; Potency, µM (highest dose often 115 µM), hits mostly inhibitors; 76,000 tested, 2.5% active; AID 1347043, 2019; note: nearly all actives have a fitted effect of over 65% in size
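FLuc 10nM, D-luciferin 10uM, ATP 10uM, Mg acetate 10mM, Tris acetate pH 7.5, Tween/BSA; cpd qHTS; enzyme added last; CCD luminescence.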
GPT2 inhibitor: Primary qHTS assay for inhibitors of Glutamate pyruvate transaminase 2 (GPT2); Alanine aminotransferase 2 (Homo sapiens), Q8TD30; Recombinant GPT2, coupled pyruvate oxidase/HRP Amplex Red fluorescence; Potency, µM (series often up to 57.7 µM), for the others: at the top dose activity change, negative = inhibition, usual class: inhibitors; 100,000 tested, 0.25% active; AID 1671188, 2021; note: nearly all actives have a fitted effect of over 60% in size
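Recombinant GPT2 (10ng/uL) with 250uM a-KG and 2mM L-alanine, 30 min at room temperature, in HEPES pH 7.5 buffer. Pyruvate detected by pyruvate oxidase/HRP/Amplex Red fluorescence after 30 min in the dark; AOA (50uM) as positive control.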
* = called active by the depositor; i = inactive; ? = inconclusive; . = no result shown; ! = not active in a repeat; [ ] = another dose, or the depositor's remark. Unless noted, calls come from the whole dose curve; as a rule, active = well fitted curve in the direction sought with a large enough effect; inconclusive = small, poorly fitted or top-dose-only effect, or another doubt; inactive = no such curve, though single readings can be large; an effect the other way counts as inactive or inconclusive. % is set by controls: 0 for no effect and ±100 for the full control effect; potency is the fitted concentration of half-maximal effect.

SMILES	NPR1 antag	HEK cytotox	3T3 cytotox	Luciferase inh	GPT2 inhibitor
NC[C@H]1O[C@H](Cc2cc(-c3cccc(O)c3)on2)CC[C@@H]1O	2.51µM*	3.0%[172 µM]	i	56.2µM*	i
OCc1ccc(CN2C[C@H](O)C[C@H]2c2nc(-c3ccc4c(c3)OCO4)no2)o1	-13.0%[70.6 µM]	-16.3%[172 µM]	-27.9%[174 µM]	17.8µM*	?
OCC1(CN2CCCC2)CCN(Cc2ccc(Cl)cc2)CC1	1.7%	?	?	i	3.0%
O=C(NC[C@H]1CCc2ccccc2O1)c1cccc(-n2cnnc2)c1	1.3%	1.7%	-18.7%	i	-10.7%
O=C1NCCCCCCN(Cc2ccc(C(F)(F)F)cc2)[C@H]2CCC[C@@H]12	-22.6%	39.8µM*	?	i	1.6%
COc1ccccc1-c1cc2c(nc1-c1ccccc1)nc(C(=O)NC1CCN(C)CC1)n2C	-17.7%	35.5µM*	20µM*	i	0.6%
O=S(=O)(c1cccc(F)c1)N1CCC(OC2CCN(Cc3ccccc3)CC2)CC1	0.0%	-5.4%	-25.7%	i	i
CC(C)C(=O)N1Cc2ccccc2NC(=O)C12CCNC2 (centres undefined)	.	i	i	.	-10.0%[88.5 µM]
COc1ccc(NC(=O)c2cc3n(n2)CC(c2ccc4c(c2)OCO4)OC3)cc1 (centres undefined)	11.2µM*	44.7µM*	?	?	i
O=C(c1ccccc1OCC1CCCN(C2CCCC2)C1)N1CCCC1 (centres undefined)	-5.6%	?	-12.0%	i	i
COc1ccc2[nH]c(C[C@@H]3C[C@@H](C(C)C)[C@H](CNC(C)=O)C=C3C)nc2n1	-1.8%[70.6 µM]	70.8µM*	?	i	-0.5%[88.5 µM]
Cc1cccc(-c2cccc(CN3CCCC(C(=O)NCC(F)F)C3)c2)c1 (centres undefined)	.	?	?	.	2.7%
O=C(c1cccc(OC(F)F)c1)N1CCn2nc(C(O)C3CC3)cc2C1 (centres undefined)	-1.0%	-2.7%	-29.0%	i	4.6%
CC1=C[C@@H](CNC(=O)c2ccncc2)[C@H](C(C)C)C[C@H]1CC(=O)N1CCN(C)CC1	-2.8%[70.6 µM]	-16.2%[172 µM]	-17.9%[174 µM]	20µM*	-0.8%[88.5 µM]
COC(=O)[C@@H]1Cc2c([nH]c3ccccc23)[C@H]2C[C@@H](NCCO)C[C@@H](c3ccccc3F)N21	-14.9%[70.6 µM]	39.8µM*	28.2µM*	i	1.1%[88.5 µM]
CN(CCO)C[C@@H]1CN(C(=O)c2cnc3sccn3c2=O)C[C@@H]1CO	2.9%	-13.8%	-2.8%	i	-13.3%[11.5 µM]
COCc1cc(C[C@@H]2CC[C@H](O)[C@@H](CNC3CCN(C)CC3)O2)no1	-1.6%[70.6 µM]	-10.9%[172 µM]	-8.7%[138 µM]	i	-15.9%[88.5 µM]
Cc1ccc(C)c(S(=O)(=O)N2CCCC(Cn3c(C4CC4)nc4cccnc43)C2)c1 (centres undefined)	-13.5%	39.8µM*	?	i	2.5%
Cc1ccc(-c2cc(N3CCCN(C(=O)Cc4ccccc4Cl)CC3)n[nH]2)cc1C	-2.9%	?	39.8µM*	?	?
Cc1nn(-c2ccc(F)cc2)c(Oc2ccc(F)cc2F)c1CCC(=O)N(C)C(C)C	-18.0%	39.8µM*	?	i	-5.2%
Cc1ccc(Nc2ccnc(N3CCC(NC(=O)c4ccccc4F)CC3)n2)cc1	.	50.1µM*	?	.	i
CN(C)c1cccc(C(=O)NCC2CCN(c3cc(-c4ccccc4)[nH]n3)CC2)c1	-15.2%	?	?	15.8µM*	?
O=C(NCc1cccc(Cl)c1)c1ccc2nnc(C3CCCC3)n2c1	.	?	39.8µM*	.	i
O=C(Nc1ccc(Cl)cc1)N1CCCC(c2nn(-c3ccccn3)c(=O)[nH]2)C1 (centres undefined)	.	39.8µM*	35.5µM*	.	i
COc1ccccc1-c1cccc(CN2CCCC(C(=O)NCc3cccc(Cl)c3)C2)c1 (centres undefined)	.	14.1µM*	31.6µM*	.	i
SMILES	NPR1 antag	HEK cytotox	3T3 cytotox	Luciferase inh	GPT2 inhibitor
COc1cc(NC2=N[C@H]3[C@@H](O)[C@H](O)C[C@H](C(=O)N(C)Cc4ccccc4)[C@H]3S2)cc(OC)c1	-18.2%	0.1%	-1.3%	i	-10.6%
COc1cccc(C(=O)NC2CCN(Cc3cccc(-c4ccc(F)cc4F)c3)CC2)c1	.	31.6µM*!	35.5µM*!	.	.
CN1CC(=O)N(C2CCC2)Cc2c1ncnc2N1CCOCC1	.	i	i	.	-17.6%
CSc1ccc(-c2cccc(CN3CCC(NC(=O)c4ccccc4Cl)CC3)c2)cc1	.	39.8µM*	?	.	.
CCc1cc(=O)n(CC(=O)N2CCN(c3ccc(OC)cc3)CC2)c(-c2ccccc2)n1	4.8%	-5.4%	i	i	-28.1%
COc1ccc(CN2CCC3(CNc4ccccc4[S+](=O)([O-])N3)C2)cc1 (centres undefined)	?	?	?	i	?
CN(C)c1cccc(C(=O)Nc2ncc(-c3cnn(C)c3)c3c2OCC3)c1	6.2%[70.6 µM]	-26.8%[172 µM]	?	?	0.8%[88.5 µM]
CCOc1ccc(C(=O)N2CCC[C@H]2c2nc(-c3ccc(OC)cc3)no2)cc1OCC	-10.6%	-12.9%	-16.3%	i	i
Cc1nc(-c2ccccc2)n(CC(=O)Nc2ccc(C(C)C)cc2)c(=O)c1CCO	-18.8%	?	?	i	-7.2%
COc1ccc(-c2ccc(NC(=O)c3ccccc3Cl)cc2)nn1	.	?	-17.7%	.	.
Cc1c(Cl)cccc1NC(=O)NCC1CCOCC1	-2.8%	3.0%	i	i	-3.8%
COCCCNC(=O)N1CCCN(S(=O)(=O)c2ccccc2)CCC(=O)NCC1	-17.3%	-5.4%	3.9%	i	i
Cc1ccccc1-c1cc(-c2c(C)noc2C)c2cncn2c1	-15.1%[70.6 µM]	44.7µM*	?	i	-18.3%[88.5 µM]
CC(C)=CCC/C(C)=C/CC/C(C)=C/C(=O)OCC(=O)[C@@]1(O)CC[C@H]2[C@@H]3CCC4=CC(=O)C=C[C@]4(C)[C@H]3[C@@H](O)C[C@@]21C	.	.	.	.	i
CC1(C(=O)NCCc2ccccn2)COCc2cnc(Nc3ccccc3)nc21 (centres undefined)	2.5%[70.6 µM]	?	-20.4%[138 µM]	i	2.4%[88.5 µM]
COCCn1c2c(c(=O)n1-c1ccccc1)CCN(C(=O)c1nc3ccccc3[nH]1)C2	-9.8%[70.6 µM]	-9.0%[172 µM]	89.1µM*	i	-9.2%[88.5 µM]
O=C(CCc1nnn2c1CN(C(=O)NC1CCCC1)CC2)N1CCCC1	4.7%	2.1%	-2.1%	i	i
COc1cccc(-c2cc(-c3c(C)noc3C)c3cncn3c2)c1	-15.1%[70.6 µM]	?	39.8µM*	i	-5.4%[88.5 µM]

Source: PubChem (National Center for Advancing Translational Sciences (NCATS))
